Data taken from PubChem BioAssay AID2314 (National Center for Advancing Translational Sciences (NCATS), 2010).
Among all 300,000 compounds or so, about 37,000 (12%) were called active. Only a selection was taken, and actives are over-represented in it overall. Unmarked numbers belong to inactive results. Cut-off read from the data, not from the text of the source: active = max response mostly above about 13% (no sharp cut-off); inactive = mostly below about 14%.

Assay: Cycloheximide Counterscreen for Small Molecule Inhibitors of Shiga Toxin; note: read at 38.3 µM for the half of the compounds with a filed dose; 0% is about no effect
Details: cell reporter, cycloheximide protein synthesis inhibition counterscreen; stronger effect = higher value

Compound	max response
O=C(Nc1ccccc1C(=O)N1CCCCC1)c1ccco1	-0.706%
Cc1cccc(NC(=O)c2sc3nc4c(c(-c5ccco5)c3c2N)CCC4)c1	20.8%
CC(=O)NC(Cc1ccc(F)c(F)c1)C(=O)NC1CCN(c2nnnn2-c2ccccc2)CC1 (stereo unspecified)	-1.76%
Cc1c(C)c2ccc(OCC(=O)N3CCN(c4cccc(Cl)c4)CC3)cc2oc1=O	-3.72%
COc1cccc(C(=O)N2CCC(n3nccc3NC(=O)C3CCOC3)CC2)c1 (stereo unspecified)	2.44%
O=C(Nc1ccc(-n2cccn2)cc1)C1CCN(Cc2ccsc2)CC1	1.46%
CC(C)c1ccc(C(=O)NCCCc2ccccc2)cc1	46.9% (active)
CC(=O)Nc1nc(C)c(-c2csc(Nc3ccc(S(N)(=O)=O)cc3)n2)s1	-0.544%
CN(C)S(=O)(=O)c1cccc(NC(=O)Cc2ccsc2)c1	-3.01%
O=C(Nc1ccc(N2CCOCC2)cc1)c1ccc2c(c1)OCO2	36.8% (active)
CC(C)Oc1ccc(C(CC(=O)N2CCOCC2)C(C)C)cc1 (stereo unspecified)	0.501%
c1ccc(-c2cc(N3CCCCC3)c3ccccc3n2)cc1	-6.32%
CCN(C(=O)CN1CCN(Cc2ccccc2)CC1)c1c(N)n(Cc2ccccc2)c(=O)[nH]c1=O	-1.94%
COc1cccc(-c2nc(CS(=O)CC(=O)NCc3ccc(F)cc3)c(C)o2)c1 (stereo unspecified)	-2.32%
NC(=O)c1cc(S(=O)(=O)NCCCc2ccco2)cs1	-2.26%
COc1cccc(OCC(=O)NNC(=O)c2cnccn2)c1	-1.98%
O=C(Nc1ccc(S(=O)(=O)N2CCCCCC2)cc1)c1c(F)cccc1F	16.3% (active)
O=C(Nc1ccccc1[N+](=O)[O-])C1C(c2ccccc2)=C1c1ccccc1	-1.97%
NS(=O)(=O)c1cccnc1Nc1cccc(Cl)c1	5.31%
O=C(c1ccco1)N1CCN(C(=S)Nc2cc(F)cc(F)c2)CC1	-0.627%
CNC(=O)NCCN1CCCC1=O	-5.85%

Compound	max response
COc1ccc(Nc2ncnc3ccc(OC)cc23)cc1	4.47%
CCOc1ccc(C(=O)Nc2nccs2)cc1[N+](=O)[O-]	28.1% (active)
CCOC(=O)c1cc(C(=O)Nc2ccc(S(=O)(=O)Nc3ccc(OC)cc3)cc2)nn1C	3.41%
CC1CCC(NC(=O)c2ccc(N3CCCC3=O)cc2)CC1 (stereo unspecified)	40.8% (active)
O=c1ccnc(Nc2ccc(Cl)cc2)[nH]1	1.06%
CCN(CC(=O)NCc1cccs1)C(=O)c1ccccc1F	-0.418%
CCN(CC)c1ccc(NC(=O)CCc2nnc3ccc(N4CCCCC4)nn23)c(C)c1	-1.8%
C=C(C)c1cccc(C(C)(C)NC(=O)NC2CCCC2)c1	-2.37%
COc1ccc(N2CCN(C(=O)c3cccs3)CC2)cc1	20.7% (active)
CC(CC(=O)N1CCN(S(=O)(=O)c2ccccc2)CC1)n1cncn1 (stereo unspecified)	-1.89%
COc1cc(CN(C)Cc2nc3cc(C(F)(F)F)ccc3c(=O)[nH]2)ccc1OC(F)F	1.37%
COCCCNC(=O)COc1cc(C)c(Cl)c(C)c1	5.62%
COc1ccc(CCNC(=O)CCC(=O)NC2CCCCC2)cc1OC	-1.91%
CC1CCN(CC(O)COc2ccc(C(=O)c3ccccc3)cc2)CC1 (stereo unspecified)	-1.82%
CSCCC(NS(=O)(=O)c1ccccc1F)C(=O)N1CC=C(c2ccccc2)CC1 (stereo unspecified)	-2.39%
C=CCC1CCC(=O)N2CCCC12 (stereo unspecified)	-5.3%
COc1ccc(Nc2nnc(C)c3ccccc23)cc1	29.8% (active)
COCc1cc(=O)[nH]c(-c2ccc(C(F)(F)F)cc2)n1	-0.991%
O=C(NCc1csc(-c2cccs2)n1)C1CC1	49.8% (active)
Cc1cc(NC(=O)CSc2nnc(-c3ccc(Cl)s3)o2)no1	5.82%
Cc1nn(CC(=O)Nc2nc3ccccc3s2)c(C)c1[N+](=O)[O-]	16.7%

Compound	max response
O=C(Cn1cncn1)N/N=C/c1c2ccccc2cc2ccccc12	10.8%
CCN=C1S/C(=C\c2cc(Br)ccc2OCC(=O)OCC)C(=O)N1CC	2.07%
COc1ccc(S(=O)(=O)NNC(=O)Nc2ccc(C)cc2)c(OC)c1	0.87%
Cc1occc1C(=O)NC1CCCN(Cc2ccc(CC(C)C)cc2)C1 (stereo unspecified)	9.49%
COc1ccc(OC)c(NC(=O)c2ccc3c(c2)C(=O)N(c2ccc(OC(C)=O)cc2)C3=O)c1	2.74%
Cc1ccc2nc(C)c3c(c2c1)N(c1ccccc1)CC3	-1.78%
O=C(O)CN1CCN(C(c2ccccc2)c2ccccc2)CC1	-0.558%
Cc1ccc2ccc3c(c2n1)NS(=O)(=O)c1ccccc1-3	9.31%
Cn1cc(S(=O)(=O)Nc2ccc(Cl)cc2Cl)c(=O)n(C)c1=O	-2.38%
Cc1ccccc1-n1cc(CNC(=O)C2CCC(=O)N(C3CC3)C2)cn1 (stereo unspecified)	-1.75%
Cc1ccc(NC(=O)OCc2cncs2)cc1	28.5% (active)
COc1ccc(CCNC(=S)N2CCN(S(=O)(=O)c3ccc(Cl)cc3)CC2)cc1	-4.46%
O=C(Oc1cccnc1)c1cc2ccccc2oc1=O	-1.97%
COC(=O)c1sccc1NN1C(=O)c2ccccc2C1=O	28.6% (active)
Cc1ccc(NC(=O)Nc2cccnc2)cc1	24.6% (active)
O=c1onc(-c2c(F)cccc2F)n1-c1ccccc1Cl	-4.66%
CNc1nc(-c2ccccc2)cc(-c2ccccc2)n1	-1.91%
C=CCn1c(SCC(=O)NCCCO)nc2sc3c(c2c1=O)CCC3	-2.04%
O=C(CNC(=O)C(c1ccccc1)c1ccccc1)N/N=C\c1ccc2c(c1)OCO2	35.9% (active)
